Where “and” joins values, the source holds several entries; their conditions need not be identical. Identical values can stand only once. Out of some 5,500 compounds screened, about 2,000 (36%) were called active. Not shown: some 18% with an inconclusive outcome. The list shows a part of the results. Unmarked numbers belong to inactive results. Rule as the data show it: active = normalized growth mostly below about 0.91 (no sharp cut-off); inconclusive = no clear call, values can overlap the other calls; inactive = mostly above about 0.92.
Assay: chemical genetic growth profiling, strain panel (AID 1159580);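 also: tested at 20 µM; growth read once vehicle control cultures reached saturation at 30 °C; 1 = growth at the plate median or of vehicle wells; lower values mean less growth of the strain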
Conditions: S. cerevisiae deletion strains, growth OD

## C[C@H]1c2cccc(O)c2C(O)=C2C(=O)[C@]3(O)C(O)=C(C(N)=O)C(=O)[C@@H](N(C)C)[C@@H]3[C@@H](O)[C@@H]21
Locus YAL021C, strain ccr4, stronger effect = lower value
  normalized growth: 0.991
Locus YAL026C, strain drs2, stronger effect = lower value
  normalized growth: 0.978
Locus YAL030W, strain snc1, stronger effect = lower value
  normalized growth: 0.976
Locus YBL061C, strain skt5, stronger effect = lower value
  normalized growth: 0.995
Locus YBR009C, strain hhf1, stronger effect = lower value
  normalized growth: 0.958
Locus YBR021W, strain FUR4, stronger effect = lower value
  normalized growth: 0.884
Locus YBR023C, strain chs3, stronger effect = lower value
  normalized growth: 0.987
Locus YBR171W, strain sec66, stronger effect = lower value
  normalized growth: 0.956
Locus YBR229C, strain ROT2, stronger effect = lower value
  normalized growth: 1
Locus YBR231C, strain swc5, stronger effect = lower value
  normalized growth: 0.979
Locus YBR279W, strain paf1, stronger effect = lower value
  normalized growth: 0.988
Locus YCL011C, strain gbp2, stronger effect = lower value
  normalized growth: 0.971
Locus YCL016C, strain dcc1, stronger effect = lower value
  normalized growth: 1.02
Locus YCL029C, strain bik1, stronger effect = lower value
  normalized growth: 0.953
Locus YCL069W, strain vba3, stronger effect = lower value
  normalized growth: 0.956
Locus YCR088W, strain abp1, stronger effect = lower value
  normalized growth: 0.985
Locus YDL005C, strain med2, stronger effect = lower value
  normalized growth: 0.998
Locus YDL035C, strain GPR1, stronger effect = lower value
  normalized growth: 0.963
Locus YDL040C, strain nat1, stronger effect = lower value
  normalized growth: 0.975
Locus YDL074C, strain BRE1, stronger effect = lower value
  normalized growth: 0.963
Locus YDL101C, strain DUN1, stronger effect = lower value
  normalized growth: 0.984
Locus YDL185W, strain tfp1, stronger effect = lower value
  normalized growth: 0.954
Locus YDL192W, strain arf1, stronger effect = lower value
  normalized growth: 0.966
Locus YDR001C, strain nth1, stronger effect = lower value
  normalized growth: 0.984
Locus YDR069C, strain doa4, stronger effect = lower value
  normalized growth: 0.973
Locus YDR101C, strain arx1, stronger effect = lower value
  normalized growth: 1.01
Locus YDR137W, strain rgp1, stronger effect = lower value
  normalized growth: 0.962
Locus YDR159W, strain sac3, stronger effect = lower value
  normalized growth: 0.951
Locus YDR162C, strain NBP2, stronger effect = lower value
  normalized growth: 0.978
Locus YDR195W, strain ref2
  normalized growth: 0.979
Locus YDR297W, strain sur2, stronger effect = lower value
  normalized growth: 0.991
Locus YDR318W, strain mcm21, stronger effect = lower value
  normalized growth: 0.961
Locus YDR334W, strain swr1, stronger effect = lower value
  normalized growth: 0.944
Locus YDR335W, strain msn5, stronger effect = lower value
  normalized growth: 0.988
Locus YDR388W, stronger effect = lower value
  normalized growth: 0.98
Locus YDR392W, strain spt3, stronger effect = lower value
  normalized growth: 0.911
Locus YDR502C, strain sam2, stronger effect = lower value
  normalized growth: 0.979
Locus YEL003W, strain gim4, stronger effect = lower value
  normalized growth: 0.978
Locus YEL037C, strain rad23, stronger effect = lower value
  normalized growth: 0.975
Locus YEL061C, strain CIN8 (second series), stronger effect = lower value
  normalized growth: 0.971
Locus YEL061C, strain CIN8, stronger effect = lower value
  normalized growth: 0.984
Locus YER015W, strain faa2, stronger effect = lower value
  normalized growth: 0.977
Locus YER016W, strain bim1, stronger effect = lower value
  normalized growth: 1.01
Locus YER110C, stronger effect = lower value
  normalized growth: 0.965
Locus YER111C, strain swi4, stronger effect = lower value
  normalized growth: 0.995
Locus YER155C, strain BEM2 (second series), stronger effect = lower value
  normalized growth: 0.886
Locus YER155C, strain BEM2, stronger effect = lower value
  normalized growth: 1.01
Locus YER167W, strain BCK2, stronger effect = lower value
  normalized growth: 0.994
Locus YFR010W, strain ubp6, stronger effect = lower value
  normalized growth: 0.955
Locus YGL078C, strain dbp3, stronger effect = lower value
  normalized growth: 0.968
Locus YGL086W, strain mad1, stronger effect = lower value
  normalized growth: 0.992
Locus YGL167C, strain pmr1, stronger effect = lower value
  normalized growth: 0.965
Locus YGL173C, strain kem1, stronger effect = lower value
  normalized growth: 0.975
Locus YGL227W, strain vid30, stronger effect = lower value
  normalized growth: 0.987
Locus YGL240W, strain doc1, stronger effect = lower value
  normalized growth: 0.96
Locus YGL248W, strain PDE1, stronger effect = lower value
  normalized growth: 0.854 (active)
Locus YGL253W, strain hxk2, stronger effect = lower value
  normalized growth: 0.988
Locus YGR135W, strain pre9, stronger effect = lower value
  normalized growth: 0.923
Locus YGR229C, strain SMI1, stronger effect = lower value
  normalized growth: 0.983
Locus YGR252W, strain gcn5, stronger effect = lower value
  normalized growth: 0.93
Locus YHR013C, strain ard1, stronger effect = lower value
  normalized growth: 1.05
Locus YHR027C, strain rpn1, stronger effect = lower value
  normalized growth: 0.98
Locus YHR030C, strain SLT2, stronger effect = lower value
  normalized growth: 0.996 and 1.03
Locus YHR079C, strain IRE1 (second series), stronger effect = lower value
  normalized growth: 0.978
Locus YHR079C, strain IRE1, stronger effect = lower value
  normalized growth: 1.03
Locus YHR094C, strain hxt1, stronger effect = lower value
  normalized growth: 0.987
Locus YHR129C, strain ARP1, stronger effect = lower value
  normalized growth: 0.994
Locus YHR142W, strain chs7, stronger effect = lower value
  normalized growth: 0.998
Locus YHR200W, strain rpn10, stronger effect = lower value
  normalized growth: 0.97
Locus YIL066C, strain RNR3, stronger effect = lower value
  normalized growth: 0.974
Locus YIL073C, strain SPO22, stronger effect = lower value
  normalized growth: 0.751
Locus YIL125W, strain kgd1, stronger effect = lower value
  normalized growth: 0.983
Locus YIR030C, strain dcg1, stronger effect = lower value
  normalized growth: 0.961
Locus YJL092W, strain hpr5, stronger effect = lower value
  normalized growth: 0.991
Locus YJL095W, strain BCK1 (second series), stronger effect = lower value
  normalized growth: 0.979
Locus YJL095W, strain BCK1, stronger effect = lower value
  normalized growth: 0.929 and 1.03
Locus YJL115W, strain asf1, stronger effect = lower value
  normalized growth: 0.963
Locus YJL129C, strain trk1, stronger effect = lower value
  normalized growth: 0.991
Locus YJL134W, strain LCB3, stronger effect = lower value
  normalized growth: 1
Locus YJL154C, strain vps35, stronger effect = lower value
  normalized growth: 0.983
Locus YJL164C, strain tpk1, stronger effect = lower value
  normalized growth: 0.976
Locus YJL166W, strain qcr8, stronger effect = lower value
  normalized growth: 0.944
Locus YJL168C, strain set2, stronger effect = lower value
  normalized growth: 0.985
Locus YJL187C, strain SWE1 (second series), stronger effect = lower value
  normalized growth: 0.97
Locus YJR043C, strain POL32, stronger effect = lower value
  normalized growth: 0.958
Locus YJR066W, strain TOR1, stronger effect = lower value
  normalized growth: 0.928
Locus YKL009W, strain mrt4, stronger effect = lower value
  normalized growth: 0.967
Locus YKL068W, stronger effect = lower value
  normalized growth: 0.986
Locus YKL085W, strain MDH1 (second series), stronger effect = lower value
  normalized growth: 0.972
Locus YKL085W, strain MDH1, stronger effect = lower value
  normalized growth: 0.972
Locus YKL160W, strain elf1, stronger effect = lower value
  normalized growth: 0.992
Locus YKL190W, strain CNB1, stronger effect = lower value
  normalized growth: 0.988
Locus YKR001C, strain vps1, stronger effect = lower value
  normalized growth: 0.942
Locus YKR026C, strain gcn3, stronger effect = lower value
  normalized growth: 0.972
Locus YKR091W, strain srl3, stronger effect = lower value
  normalized growth: 0.985
Locus YLL001W, strain dnm1, stronger effect = lower value
  normalized growth: 0.974
Locus YLL026W, stronger effect = lower value
  normalized growth: 0.991
Locus YLL041C, strain sdh2, stronger effect = lower value
  normalized growth: 0.973
Locus YLR027C, strain aat2, stronger effect = lower value
  normalized growth: 0.998
Locus YLR039C, strain RIC1, stronger effect = lower value
  normalized growth: 0.971
Locus YLR058C, strain SHM2, stronger effect = lower value
  normalized growth: 0.976
Locus YLR102C, strain apc9, stronger effect = lower value
  normalized growth: 0.968
Locus YLR113W, strain HOG1, stronger effect = lower value
  normalized growth: 1.08
Locus YLR221C, strain rsa3, stronger effect = lower value
  normalized growth: 0.962
Locus YLR258W, strain gsy2, stronger effect = lower value
  normalized growth: 0.978
Locus YLR262C, strain YPT6 (second series), stronger effect = lower value
  normalized growth: 0.936
Locus YLR262C, strain YPT6, stronger effect = lower value
  normalized growth: 0.967
Locus YLR268W, strain sec22, stronger effect = lower value
  normalized growth: 0.955
Locus YLR320W, strain mms22, stronger effect = lower value
  normalized growth: 0.944
Locus YLR330W, strain CHS5, stronger effect = lower value
  normalized growth: 0.979
Locus YLR342W, strain FKS1 (second series), stronger effect = lower value
  normalized growth: 0.859
Locus YLR342W, strain FKS1, stronger effect = lower value
  normalized growth: 0.977
Locus YLR357W, strain rsc2, stronger effect = lower value
  normalized growth: 0.911
Locus YLR370C, strain arc18, stronger effect = lower value
  normalized growth: 0.982
Locus YLR371W, strain rom2, stronger effect = lower value
  normalized growth: 0.963
Locus YLR384C, strain iki3, stronger effect = lower value
  normalized growth: 1
Locus YLR418C, strain cdc73, stronger effect = lower value
  normalized growth: 0.91
Locus YML016C, strain PPZ1, stronger effect = lower value
  normalized growth: 0.979
Locus YML032C, strain rad52, stronger effect = lower value
  normalized growth: 0.984
Locus YML120C, strain ndi1, stronger effect = lower value
  normalized growth: 0.97
Locus YML124C, strain tub3, stronger effect = lower value
  normalized growth: 0.993
Locus YMR058W, strain fet3, stronger effect = lower value
  normalized growth: 0.947
Locus YMR078C, strain ctf18, stronger effect = lower value
  normalized growth: 0.963
Locus YMR125W, strain sto1, stronger effect = lower value
  normalized growth: 0.958
Locus YMR129W, stronger effect = lower value
  normalized growth: 0.989
Locus YMR205C, strain PFK2, stronger effect = lower value
  normalized growth: 0.992
Locus YMR223W, strain ubp8, stronger effect = lower value
  normalized growth: 0.922
Locus YMR231W, strain pep5, stronger effect = lower value
  normalized growth: 0.989
Locus YMR307W, strain GAS1, stronger effect = lower value
  normalized growth: 1.08
Locus YNL067W, strain RPL9B, stronger effect = lower value
  normalized growth: 0.939
Locus YNL071W, strain lat1, stronger effect = lower value
  normalized growth: 0.975
Locus YNL183C, strain NPR1, stronger effect = lower value
  normalized growth: 0.987
Locus YNL209W, strain ssb2, stronger effect = lower value
  normalized growth: 0.985
Locus YNL233W, strain BNI4, stronger effect = lower value
  normalized growth: 0.939
Locus YNL248C, strain rpa49, stronger effect = lower value
  normalized growth: 0.95
Locus YNL250W, strain rad50, stronger effect = lower value
  normalized growth: 0.966
Locus YNL271C, strain bni1, stronger effect = lower value
  normalized growth: 0.981
Locus YNL298W, strain CLA4, stronger effect = lower value
  normalized growth: 0.969
Locus YNL307C, strain MCK1, stronger effect = lower value
  normalized growth: 0.973
Locus YNL322C, strain KRE1 (second series), stronger effect = lower value
  normalized growth: 0.969
Locus YNL322C, strain KRE1, stronger effect = lower value
  normalized growth: 0.991
Locus YNR049C, strain mso1, stronger effect = lower value
  normalized growth: 0.984
Locus YNR052C, strain pop2, stronger effect = lower value
  normalized growth: 0.979
Locus YOL012C, strain htz1
  normalized growth: 1.14
Locus YOL147C, strain pex11, stronger effect = lower value
  normalized growth: 0.988
Locus YOR001W, strain rrp6, stronger effect = lower value
  normalized growth: 0.923
Locus YOR061W, strain CKA2, stronger effect = lower value
  normalized growth: 0.993
Locus YOR069W, strain VPS5, stronger effect = lower value
  normalized growth: 0.998
Locus YOR070C, strain gyp1, stronger effect = lower value
  normalized growth: 0.99
Locus YOR080W, strain dia2, stronger effect = lower value
  normalized growth: 0.982
Locus YOR083W, strain WHI5, stronger effect = lower value
  normalized growth: 1
Locus YOR106W, strain vam3, stronger effect = lower value
  normalized growth: 0.965
Locus YOR136W, strain idh2, stronger effect = lower value
  normalized growth: 0.98
Locus YOR144C, strain elg1, stronger effect = lower value
  normalized growth: 0.995
Locus YOR184W, strain ser1, stronger effect = lower value
  normalized growth: 0.939
Locus YOR231W, strain MKK1, stronger effect = lower value
  normalized growth: 1.06
Locus YOR265W, strain rbl2, stronger effect = lower value
  normalized growth: 0.992
Locus YOR270C, strain vph1, stronger effect = lower value
  normalized growth: 0.943
Locus YOR290C, strain snf2, stronger effect = lower value
  normalized growth: 1
Locus YOR316C, strain cot1, stronger effect = lower value
  normalized growth: 0.973
Locus YPL051W, strain arl3, stronger effect = lower value
  normalized growth: 0.993
Locus YPL055C, strain LGE1, stronger effect = lower value
  normalized growth: 0.866
Locus YPL078C, strain atp4, stronger effect = lower value
  normalized growth: 0.999
Locus YPL106C, strain sse1, stronger effect = lower value
  normalized growth: 0.912
Locus YPL240C, strain hsp82, stronger effect = lower value
  normalized growth: 0.984
Locus YPL241C, strain CIN2, stronger effect = lower value
  normalized growth: 0.998
Locus YPL256C, strain CLN2, stronger effect = lower value
  normalized growth: 1.05
Locus YPR119W, strain clb2, stronger effect = lower value
  normalized growth: 0.98
Locus YPR141C, strain kar3, stronger effect = lower value
  normalized growth: 0.965
Locus YPR163C, strain tif3, stronger effect = lower value
  normalized growth: 0.985
Locus YPR167C, strain met16, stronger effect = lower value
  normalized growth: 0.982
Strain wtn01, stronger effect = lower value
  normalized growth: 0.891 (active)
